Experimental data taken from PubChem BioAssay (NCI).
Several values for one entry are separate records, joined by “and”; a condition that tells them apart may be missing. Equal values may be shown once. Compounds without any hit were thinned out: in the full panel of roughly 79,000, 15% have a hit. The source holds several records for some structures; these can differ, active in one and inactive in another. Activity calls are given as the source filed them. Rule as the data show it: active = growth inhibition above about 70%; inactive = the rest.

Assay: NCI Yeast Anticancer Drug Screen. Data for the bub3 strain (AID 167)
Details: S. cerevisiae bub3 mutant strain, at 50.0 µM (retest, dose inferred, filed as 5.0), stronger effect = higher value
Method in brief: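 Inhibition values come from growth of compound-treated mutant yeast normalised to vehicle-treated controls.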

Row | Structure (SMILES) | growth inhibition
1 | CC(=O)OC1CC2C(C)(C)C(=O)C=C[C@]2(C)C2CCC3(C)C(=CCC3[C@H](CO)C[C@H](O)C(=O)C(C)(C)O)[C@]12C (some centres undefined) | 50% (inactive)
2 | C[C](C)(C)[Ge]([O][Ge]([c]1ccccc1)[c]1ccccc1)([O][Ge]([c]1ccccc1)[c]1ccccc1)[C](C)(C)C | 79% (active)
3 | CCc1c(Cl)c(C)cc(O)c1Cl | 53% (inactive)
4 | Cc1nc(Nc2ccccc2[N+](=O)[O-])sc1C(=O)CC(=O)C(=O)Nc1c(C(C)C)cccc1C(C)C | 33% (inactive)
5 | O=[N+]([O-])c1cccc2nc3ccccc3c(NCCCn3ccnc3[N+](=O)[O-])c12 | 78% (active)
6 | CCCCCCC(O)CNCc1ccnc2ccc(OC)cc12 (centres undefined) | 63% (inactive)
7 | Cc1c2cccc(Sc3ccccc3)c2c2c3c(cccc13)[S+](c1ccccc1)C2 (centres undefined) | 97% (active)
8 | C=C1CCC(O)C/C1=C/C=C1\CCCC2(C)C1CCC2C(C)CCCC(C)C (centres undefined) | 69% (inactive)
9 | NC1=NNC2(C(N)=N1)c1ccccc1-c1ccccc12 | 54% (inactive)
10 | COc1cc2cc3c4cc(OC)c(OC)cc4cc[n+]3c(C)c2cc1OC | 19% (inactive)
11 | COC(=O)NC1C(C)OC(OC2C/C=C(/C)C3C=CC4C(OC5CC(OC6CC(O)C(OC7CC(O)C(OC)C(C)O7)C(C)O6)C(O)C(C)O5)C(C)CC(C)C4C3(C)/C(O)=C3\C(=O)OC4(CC(C)C(CO)=CC4/C=C\2C)C3=O)CC1(C)[N+](=O)[O-] (centres undefined) | 26% (inactive)
12 | O=C1CSC(c2cccc(Cl)c2)N1c1ccc(-c2ccc(-n3c(-c4ccccc4)nc4ccccc4c3=O)cc2)cc1 (centres undefined) | 85% (active)
13 | CCOC(=O)C(C(=O)OCC)=P(c1ccccc1)(c1ccccc1)c1ccccc1 | 19% (inactive)
14 | COc1ccc(N=CN(C)C)c(C)c1 | 95% (active)
15 | Cc1cc(S(=O)(=O)Nc2nnc3cnc4ccccc4n23)c(S)cc1Cl | 70% (active)
16 | CN(C)[C@@H]1C(=O)C(C(N)=O)=C(O)[C@@]2(O)C(=O)C3=C(O)c4c(O)cccc4C[C@H]3C[C@@H]12 | 99% (active)
17 | O=[N+]([O-])c1ccc2c(c1)/C(=N/N=C1c3ccccc3Cc3ccccc31)c1cc([N+](=O)[O-])cc([N+](=O)[O-])c1-2 | 98% (active)
18 | Cc1nc2c(Br)cc(Br)cc2c(=O)n1-c1ccccc1NC1OCC(O)C(O)C1O (centres undefined) | 92% (active) and 51% (inactive)
19 | Cc1cc(N(CCOS(C)(=O)=O)CCOS(C)(=O)=O)ccc1C=Nc1ccc(-c2nc(Cc3ccccc3)sc2C)cc1 | -14% (inactive) and 55% (inactive)
